Measurements taken from PubChem BioAssay (NCI).
This is part of a sample that, as a whole, favours compounds with a hit. Of some 83,000 tested, about 20% had one in any assay.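 48-hour exposure, single concentration, 96-well plates; percent growth endpoint where 0 means no net growth. Active: below 10.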 Active and inactive are the calls of the source.

Key:
Assay in all cases: NCI-60 one-dose screen, 48 h (100 = growth as untreated, 0 = no growth, -100 = all killed)
Conditions in all cases: 10 µM unless noted
HCT-15 colon = test system: HCT-15 colon
HT29 colon = test system: HT29 colon
SNB-75 CNS = test system: SNB-75 CNS
SNB-19 CNS = test system: SNB-19 CNS
U251 CNS = test system: U251 CNS
PC-3 prostate = test system: PC-3 prostate
SK-MEL-5 melanoma = test system: SK-MEL-5 melanoma
UACC-62 melanoma = test system: UACC-62 melanoma
LOX IMVI melanoma = test system: LOX IMVI melanoma
SK-MEL-28 melanoma = test system: SK-MEL-28 melanoma
SK-MEL-2 melanoma = test system: SK-MEL-2 melanoma
EKVX NSCLC = test system: EKVX NSCLC
SN12C renal = test system: SN12C renal
UO-31 renal = test system: UO-31 renal
TK-10 renal = test system: TK-10 renal
ACHN renal = test system: ACHN renal
CAKI-1 renal = test system: CAKI-1 renal
A498 renal = test system: A498 renal
CCRF-CEM leukemia = test system: CCRF-CEM leukemia
MOLT-4 leukemia = test system: MOLT-4 leukemia

Measured: growth

CCN(CC)c1ccc2c(cc1=O)[C@@H](NC(C)=O)CCc1cc(OC)c(OC)c(OC)c1-2
active: HT29 colon -26.4% | SK-MEL-5 melanoma 7.17% | SK-MEL-2 melanoma 4.73% | A498 renal -15.9% | CCRF-CEM leukemia 9.47% | MOLT-4 leukemia 2.09%
inactive: HCT-15 colon 30% | SNB-75 CNS 22.1% | SNB-19 CNS 40.8% | U251 CNS 11.8% | PC-3 prostate 31.7% | UACC-62 melanoma 19.4% | LOX IMVI melanoma 25.1% | SK-MEL-28 melanoma 62.3% | EKVX NSCLC 44.6% | SN12C renal 32.9% | UO-31 renal 58.3% | TK-10 renal 30.8% | ACHN renal 30.3% | CAKI-1 renal 64.3%

Cc1ccc(C(CN(C)C)C(=O)c2ccccc2)cc1 (stereo not given)
inactive: SNB-75 CNS 54.1% | SNB-19 CNS 85.7% | U251 CNS 41.7% | PC-3 prostate 32.9% | SK-MEL-5 melanoma 64.1% | SK-MEL-28 melanoma 50.7% | SK-MEL-2 melanoma 49.7% | EKVX NSCLC 68.7% | SN12C renal 36.4% | UO-31 renal 53.5% | TK-10 renal 44.8% | CAKI-1 renal 52.4% | A498 renal 60.6%
active: HCT-15 colon -12.1% | HT29 colon -34.3% | UACC-62 melanoma 6.99% | LOX IMVI melanoma -6.07% | ACHN renal -2.93% | CCRF-CEM leukemia -9.16% | MOLT-4 leukemia -9.61%

C#C[C@]1(O)CC[C@H]2[C@@H]3CC=C4c5sc(-c6cccc(Br)c6)nc5CC[C@]4(C)[C@H]3CC[C@@]21C
inactive: HCT-15 colon 61.7% | HT29 colon 83.1% | SNB-75 CNS 59% | SNB-19 CNS 84.6% | U251 CNS 70.9% | PC-3 prostate 57.2% | SK-MEL-5 melanoma 99.9% | UACC-62 melanoma 89.9% | LOX IMVI melanoma 71.6% | SK-MEL-28 melanoma 54.7% | SK-MEL-2 melanoma 98.2% | EKVX NSCLC 80.1% | SN12C renal 96.3% | UO-31 renal 62.6% | TK-10 renal 97.7% | ACHN renal 83.3% | CAKI-1 renal 35% | A498 renal 71.7% | CCRF-CEM leukemia 61.4% | MOLT-4 leukemia 58%

Cc1cc(C#Cc2ccc(C(C)(C)C)cc2)ccc1-n1c(/C=C/c2c(Cl)cccc2Cl)nc2ccccc2c1=O
inactive: HCT-15 colon 90.9% | HT29 colon 93.2% | SNB-75 CNS 82% | SNB-19 CNS 105% | U251 CNS 93.9% | PC-3 prostate 80.8% | SK-MEL-5 melanoma 106% | UACC-62 melanoma 101% | LOX IMVI melanoma 87.3% | SK-MEL-28 melanoma 126% | SK-MEL-2 melanoma 120% | EKVX NSCLC 89.9% | SN12C renal 104% | UO-31 renal 77.2% | TK-10 renal 99.1% | ACHN renal 96.2% | CAKI-1 renal 83.9% | A498 renal 104% | CCRF-CEM leukemia 95.9% | MOLT-4 leukemia 86.9%

CC(=O)Cc1ccccn1
inactive: HCT-15 colon 98.6% | HT29 colon 95.9% | SNB-75 CNS 104% | SNB-19 CNS 114% | U251 CNS 93.5% | PC-3 prostate 94.8% | SK-MEL-5 melanoma 105% | UACC-62 melanoma 108% | LOX IMVI melanoma 103% | SK-MEL-28 melanoma 106% | SK-MEL-2 melanoma 102% | EKVX NSCLC 97.7% | SN12C renal 111% | UO-31 renal 88.5% | TK-10 renal 109% | ACHN renal 99.5% | CAKI-1 renal 88% | A498 renal 107% | CCRF-CEM leukemia 99.5% | MOLT-4 leukemia 102%

CCC1N=C(N)N=C(N)N1c1ccc(Cl)cc1 (stereo not given)
inactive: HCT-15 colon 105% | HT29 colon 72.1% | SNB-75 CNS 91.7% | SNB-19 CNS 106% | U251 CNS 58.8% | PC-3 prostate 62.6% | SK-MEL-5 melanoma 49.5% | UACC-62 melanoma 100% | LOX IMVI melanoma 68.6% | SK-MEL-28 melanoma 101% | SK-MEL-2 melanoma 100% | EKVX NSCLC 68.4% | SN12C renal 96.9% | UO-31 renal 89% | TK-10 renal 97% | ACHN renal 108% | CAKI-1 renal 96.3% | A498 renal 77.1% | CCRF-CEM leukemia 107% | MOLT-4 leukemia 79.6%

CN1C(=O)N(C)C2C1NN=c1s/c(=C\c3ccc(Br)cc3)c(=O)n12 (stereo not given)
inactive: HCT-15 colon 22.8% | HT29 colon 10.7% | SNB-75 CNS 11.4% | SNB-19 CNS 34.9% | U251 CNS 29.3% | PC-3 prostate 18.3% | SK-MEL-5 melanoma 14% | UACC-62 melanoma 27.9% | LOX IMVI melanoma 35.8% | SK-MEL-28 melanoma 71.1% | SK-MEL-2 melanoma 52.7% | EKVX NSCLC 50% | SN12C renal 50.2% | UO-31 renal 53.4% | TK-10 renal 60.4% | ACHN renal 43.2% | CAKI-1 renal 38.6% | A498 renal 20.2% | CCRF-CEM leukemia 10.3% | MOLT-4 leukemia 40.3%

CC(C)(C)[Si](C)(C)OC1[C@@H](O[Si](C)(C)C(C)(C)C)[C@@H](CNC(=O)NC(=O)NC(=O)CCl)O[C@H]1n1cnc2c(NC(=O)Nc3ccccc3)ncnc21 (stereo not given in full)
active: HT29 colon -11.4% | LOX IMVI melanoma -74.5% | UO-31 renal -94.9% | ACHN renal -12.9% | CCRF-CEM leukemia -30.4% | MOLT-4 leukemia 4.05%
inactive: HCT-15 colon 79% | SNB-75 CNS 80.2% | SNB-19 CNS 99.5% | U251 CNS 29.7% | PC-3 prostate 11.3% | SK-MEL-5 melanoma 86.6% | UACC-62 melanoma 87.7% | SK-MEL-28 melanoma 105% | SK-MEL-2 melanoma 84.9% | EKVX NSCLC 86.3% | SN12C renal 54.6% | TK-10 renal 97.2% | CAKI-1 renal 76.2% | A498 renal 88.7%

Cc1c2c(cc3c1[nH]c1ccccc13)C=NCC2
inactive: HCT-15 colon 95.1% | HT29 colon 61.2% | SNB-75 CNS 84% | SNB-19 CNS 93.4% | U251 CNS 92.5% | PC-3 prostate 91% | SK-MEL-5 melanoma 88.1% | UACC-62 melanoma 107% | LOX IMVI melanoma 87.4% | SK-MEL-28 melanoma 118% | SK-MEL-2 melanoma 109% | EKVX NSCLC 80% | SN12C renal 90.8% | UO-31 renal 80% | TK-10 renal 113% | ACHN renal 96.9% | CAKI-1 renal 92.9% | A498 renal 71.7% | CCRF-CEM leukemia 75.9% | MOLT-4 leukemia 83.3%

Oc1ccc(-c2nnc3c4[nH]ccc4ncn23)cc1
inactive: HCT-15 colon 110% | HT29 colon 98.3% | SNB-75 CNS 78.8% | SNB-19 CNS 98.9% | U251 CNS 102% | PC-3 prostate 94.3% | SK-MEL-5 melanoma 104% | UACC-62 melanoma 95.2% | LOX IMVI melanoma 89.9% | SK-MEL-28 melanoma 102% | SK-MEL-2 melanoma 113% | EKVX NSCLC 93.6% | SN12C renal 95.2% | UO-31 renal 76.3% | TK-10 renal 92.3% | ACHN renal 87.9% | CAKI-1 renal 84.7% | A498 renal 74.4% | CCRF-CEM leukemia 108% | MOLT-4 leukemia 93.3%

O=C(CCl)Nc1cc(O)c2c(c1)C(=O)c1cccc(O)c1C2=O
active: HCT-15 colon -82.2% | HT29 colon -88% | SNB-75 CNS 7.38% | SNB-19 CNS -36.5% | U251 CNS -96.2% | PC-3 prostate -63.6% | SK-MEL-5 melanoma -95% | UACC-62 melanoma -67.3% | LOX IMVI melanoma -68.2% | SK-MEL-28 melanoma 2.89% | SK-MEL-2 melanoma -49.4% | EKVX NSCLC 5% | SN12C renal -43.1% | UO-31 renal -87% | TK-10 renal -87.3% | ACHN renal -91.2% | CAKI-1 renal -94% | A498 renal -0.734% | CCRF-CEM leukemia -45% | MOLT-4 leukemia -56.3%

COCc1nc(NS(=O)(=O)c2ccc(N)cc2)nc(C)c1Br
inactive: HCT-15 colon 97.7% | HT29 colon 88.6% | SNB-75 CNS 89.4% | SNB-19 CNS 108% | U251 CNS 103% | PC-3 prostate 101% | SK-MEL-5 melanoma 102% | UACC-62 melanoma 101% | LOX IMVI melanoma 94.1% | SK-MEL-28 melanoma 105% | SK-MEL-2 melanoma 96.6% | EKVX NSCLC 95.9% | SN12C renal 108% | UO-31 renal 95.4% | TK-10 renal 93.1% | ACHN renal 102% | CAKI-1 renal 102% | A498 renal 118% | CCRF-CEM leukemia 103% | MOLT-4 leukemia 103%

Cc1ccccc1C1CC(=O)c2ccccc2C1C (stereo not given)
inactive: HCT-15 colon 96.9% | HT29 colon 100% | SNB-75 CNS 85% | SNB-19 CNS 94.5% | U251 CNS 88.5% | PC-3 prostate 99.4% | SK-MEL-5 melanoma 105% | UACC-62 melanoma 87.4% | LOX IMVI melanoma 100% | SK-MEL-28 melanoma 107% | SK-MEL-2 melanoma 120% | EKVX NSCLC 101% | SN12C renal 99.1% | UO-31 renal 82.1% | TK-10 renal 105% | ACHN renal 108% | CAKI-1 renal 106% | A498 renal 88.5% | CCRF-CEM leukemia 95.2% | MOLT-4 leukemia 93.5%

Cn1c(-c2ccccc2)cc(=O)n1-c1ccccc1
inactive: HCT-15 colon 104% | HT29 colon 106% | SNB-75 CNS 92.9% | SNB-19 CNS 108% | U251 CNS 109% | PC-3 prostate 100% | SK-MEL-5 melanoma 104% | UACC-62 melanoma 103% | LOX IMVI melanoma 101% | SK-MEL-28 melanoma 113% | SK-MEL-2 melanoma 121% | EKVX NSCLC 93.7% | SN12C renal 107% | UO-31 renal 101% | TK-10 renal 116% | ACHN renal 109% | CAKI-1 renal 95.6% | A498 renal 89.1% | CCRF-CEM leukemia 91.1% | MOLT-4 leukemia 99.6%

C=C1C(=O)O[C@H]2[C@H]1CC/C(COC(=O)NCc1ccc(Cn3c(=O)sn(CCCl)c3=O)cc1)=C\CC[C@@]1(C)O[C@@H]21
active: CCRF-CEM leukemia -3.67% | MOLT-4 leukemia -18.8%
inactive: HCT-15 colon 27.6% | HT29 colon 15.1% | SNB-75 CNS 85.5% | SNB-19 CNS 99% | U251 CNS 78.7% | PC-3 prostate 78.7% | SK-MEL-5 melanoma 81.7% | UACC-62 melanoma 69.5% | LOX IMVI melanoma 60.8% | SK-MEL-28 melanoma 64.3% | SK-MEL-2 melanoma 68.8% | EKVX NSCLC 83.6% | SN12C renal 82.6% | UO-31 renal 79.3% | TK-10 renal 11.4% | ACHN renal 70.3% | CAKI-1 renal 48.3% | A498 renal 98.4%
